PubChem BioAssay (NCI)
Several values for one entry are separate records, joined by “and”; a condition that tells them apart may be missing. Identical values can stand only once. The panel holds about 79,000 compounds, 15% with a hit somewhere; the sample as a whole holds those more often. Activity calls are given as the source filed them. Rule as the data show it: active = growth inhibition above about 70%; inactive = the rest.

Assays:
[1] = NCI Yeast Anticancer Drug Screen. Data for the wt1 strain (AID 149);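 also: 0% = growth of vehicle-treated wt1 cultures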; conditions: S. cerevisiae wt1 strain (SPY 50644) growth inhibition, stronger effect = higher value
Procedure, shortened: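 Yeast wt1 strain exposed to compounds; growth inhibition measured relative to vehicle-treated controls.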

[2] = NCI Yeast Anticancer Drug Screen. Data for the rad50EPP+ strain (AID 151);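 also: 0% = growth of vehicle-treated control cultures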; conditions: S. cerevisiae rad50 mutant strain, stronger effect = higher value
Procedure, shortened: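 Measured: growth inhibition of rad50EPP+ yeast. Reference: vehicle-treated controls. Screen uses strains with defined genetic alterations in DNA damage repair or cell cycle control.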

[3] = NCI Yeast Anticancer Drug Screen. Data for the mgt1 strain (AID 153); conditions: S. cerevisiae mgt1 mutant growth inhibition, stronger effect = higher value
Procedure, shortened: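 Compounds were applied to mgt1 mutant yeast, and growth was then compared against vehicle-treated control cultures to give percent inhibition.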

[4] = NCI Yeast Anticancer Drug Screen. Data for the rad50 strain (AID 155);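 also: 0% = growth of vehicle-only cultures of the same strain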; conditions: S. cerevisiae rad50 strain growth inhibition, stronger effect = higher value
Procedure, shortened: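 Yeast carrying a defined DNA repair defect were exposed to test compounds, and growth was compared with vehicle-treated controls to give percent inhibition.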

[5] = NCI Yeast Anticancer Drug Screen. Data for the mec2-1 strain (AID 157); conditions: S. cerevisiae mec2-1 strain, stronger effect = higher value
Procedure, shortened: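 Compounds were applied to mec2-1 yeast cells. Their growth was then compared with that of vehicle-treated cultures to give growth inhibition.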

[6] = NCI Yeast Anticancer Drug Screen. Data for the rad14 strain (AID 159);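 also: 0% = growth of vehicle-treated control cultures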; conditions: S. cerevisiae rad14 strain growth inhibition, stronger effect = higher value
Procedure, shortened: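 Yeast cells carrying a defined DNA-repair defect were exposed to compounds, and growth inhibition was calculated relative to vehicle-treated control cultures.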

[7] = NCI Yeast Anticancer Drug Screen. Data for the sgs1 mgt1 strain (AID 161);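 also: 0% = growth of cultures given vehicle only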; conditions: S. cerevisiae sgs1 mgt1 strain, stronger effect = higher value
Procedure, shortened: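 This yeast growth screen uses a strain with defined DNA-repair lesions; compound-treated growth is compared with vehicle-treated growth.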

[8] = NCI Yeast Anticancer Drug Screen. Data for the CLN2oe strain (AID 163);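 also: 0% = growth of vehicle-only control cultures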; conditions: S. cerevisiae CLN2oe strain, stronger effect = higher value
Procedure, shortened: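 Cells of an engineered yeast line with disturbed cell-cycle regulation are treated with compound. Inhibition of growth is then calculated relative to the vehicle-treated reference.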

[9] = NCI Yeast Anticancer Drug Screen. Data for the cln2 rad14 strain (AID 165);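 also: 0% = growth equal to vehicle treated cultures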; conditions: S. cerevisiae cln2 rad14 strain, stronger effect = higher value
Procedure, shortened: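 Strain: cln2 rad14 yeast, altered in cell cycle control and DNA damage repair. Read-out: growth inhibition vs vehicle.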

[10] = NCI Yeast Anticancer Drug Screen. Data for the bub3 strain (AID 167); conditions: S. cerevisiae bub3 mutant strain, stronger effect = higher value
Procedure, shortened: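 Compounds were applied to a genetically altered yeast strain carrying a cell-cycle control defect. Growth inhibition was scored against vehicle-treated controls.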

[11] = NCI Yeast Anticancer Drug Screen. Data for the mlh1 strain (AID 171);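 also: 0% = growth of vehicle-treated control cultures of the same strain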; conditions: S. cerevisiae mlh1 strain growth inhibition, stronger effect = higher value
Procedure, shortened: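 Test agents were incubated with yeast bearing a defined DNA damage repair or cell cycle control alteration; values are growth inhibition normalised to vehicle-treated cultures.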

[12] = NCI Yeast Anticancer Drug Screen. Data for the mlh1 rad18 strain (AID 175); conditions: S. cerevisiae mlh1 rad18 strain growth inhibition, stronger effect = higher value
Procedure, shortened: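 A repair-deficient yeast strain is exposed to test compound, and growth is scored relative to vehicle-treated controls.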

[13] = NCI Yeast Anticancer Drug Screen. Data for the rad18 strain (AID 177); conditions: S. cerevisiae rad18 mutant growth inhibition, stronger effect = higher value
Procedure, shortened: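 DNA-repair-defective yeast; compound treatment; growth inhibition scored against vehicle.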

[14] = NCI Yeast Anticancer Drug Screen. Data for the wt2 strain (AID 169);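 also: 0% = growth of vehicle-treated yeast cultures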; conditions: S. cerevisiae wt2 strain growth inhibition, stronger effect = higher value
Procedure, shortened: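 Growth of compound-treated yeast is measured and expressed as inhibition relative to vehicle-only controls.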

[15] = NCI Yeast Anticancer Drug Screen. Data for the sgs1 strain (AID 173);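 also: 0% = growth of vehicle-only control cultures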; conditions: S. cerevisiae sgs1 mutant, stronger effect = higher value
Procedure, shortened: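 Strain with an altered DNA repair or cell cycle pathway exposed to compound. Growth then measured. Value = inhibition versus vehicle control.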

[16] = NCI Yeast Anticancer Drug Screen. Data for the rad52 strain (AID 147);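 also: 0% = growth of vehicle-treated control cultures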; conditions: S. cerevisiae rad52 mutant growth inhibition, stronger effect = higher value
Procedure, shortened: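 Growth of repair-deficient yeast cells was compared between compound-treated and vehicle-treated cultures to give percent inhibition.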

[17] = at 5.0 µM (retest, dose inferred, filed as 0.5)
[18] = at 50.0 µM (retest, dose inferred, filed as 5.0)

Measured: growth inhibition

COc1ccc(N)c2c1C(=O)c1ccccc1C2=O
inactive: [1]; at 1.2 µM 0% | [1]; at 3.7 µM 11% | [1]; at 11.0 µM 14% | [1]; at 33.0 µM 47% | [2]; at 1.2 µM 9% | [2]; at 3.7 µM 26% | [2]; at 11.0 µM 59% | [3]; at 1.2 µM 3% | [3]; at 3.7 µM -3% | [3]; at 11.0 µM 8% | [3]; at 33.0 µM 39% | [4]; at 1.2 µM 7% | [4]; at 3.7 µM 8% | [4]; [17] 30% | [4]; at 11.0 µM 35% | [4]; [18] 39% | [4]; at 50.0 µM 60.2% | [5]; at 1.2 µM -9% | [5]; at 3.7 µM 0% | [5]; [17] 47% | [5]; at 11.0 µM 12% | [5]; at 33.0 µM 40% | [5]; [18] 56% | [5]; at 50.0 µM 32.1% | [6]; at 1.2 µM -6% | [6]; at 3.7 µM -23% | [6]; at 11.0 µM 2% | [6]; at 33.0 µM 29% | [7]; [17] -15% | [7]; at 50.0 µM 62.5% | [8]; at 1.2 µM -2% | [8]; at 3.7 µM 6% | [8]; at 11.0 µM 17% | [8]; at 33.0 µM 34% | [9]; [17] 62% | [9]; at 50.0 µM 32.5% | [10]; at 1.2 µM -25% | [10]; at 3.7 µM -24% | [10]; [17] 41% | [10]; at 11.0 µM -32% | [10]; at 33.0 µM 19% | [10]; at 50.0 µM 49% | [11]; at 1.2 µM -5% | [11]; at 3.7 µM -9% | [11]; at 11.0 µM 1% | [11]; at 33.0 µM 46% | [12]; [17] 27% | [12]; [18] 40% | [13]; at 1.2 µM -20% | [13]; at 3.7 µM -12% | [13]; at 11.0 µM -10% | [13]; at 33.0 µM 54%
active: [1]; at 100.0 µM 94% | [2]; at 33.0 µM 93% | [2]; at 100.0 µM 97% | [3]; at 100.0 µM 93% | [4]; at 33.0 µM 89% | [4]; at 100.0 µM 96% | [5]; at 100.0 µM 81% | [6]; at 100.0 µM 93% | [7]; [18] 79% | [8]; at 100.0 µM 89% | [9]; [18] 71% | [10]; [18] 72% | [10]; at 100.0 µM 93% | [11]; at 100.0 µM 94% | [12]; at 50.0 µM 77.5% | [13]; at 100.0 µM 93%

NC(=O)N1c2ccccc2C=Cc2ccccc21
active: [4]; [18] 99% | [5]; [18] 98% | [12]; [18] 100%
inactive: [1]; at 1.2 µM -20% | [1]; at 3.7 µM -16% | [1]; at 11.0 µM -24% | [1]; at 33.0 µM -24% | [1]; at 100.0 µM -44% | [4]; at 1.2 µM -39% | [4]; at 3.7 µM -14% | [4]; [17] 60% | [4]; at 11.0 µM -24% | [4]; at 33.0 µM -42% | [4]; at 50.0 µM -5.55% | [4]; at 100.0 µM -53% | [5]; at 1.2 µM -63% | [5]; at 3.7 µM -55% | [5]; [17] 63% | [5]; at 11.0 µM -55% | [5]; at 33.0 µM -69% | [5]; at 50.0 µM -3.4% | [5]; at 100.0 µM -68% | [6]; at 1.2 µM -42% | [6]; at 3.7 µM -28% | [6]; at 11.0 µM -41% | [6]; at 33.0 µM -37% | [6]; at 100.0 µM -37% | [7]; [17] -12% | [7]; [18] 29% | [7]; at 50.0 µM 15.4% | [8]; at 1.2 µM 5% | [8]; at 3.7 µM 19% | [8]; at 11.0 µM 15% | [8]; at 33.0 µM 7% | [8]; at 100.0 µM 0% | [10]; at 1.2 µM -26% | [10]; at 3.7 µM -34% | [10]; [17] -17% | [10]; at 11.0 µM -41% | [10]; at 33.0 µM -43% | [10]; [18] 3% | [10]; at 50.0 µM 15.3% | [10]; at 100.0 µM -39% | [14]; at 1.2 µM -25% | [14]; at 3.7 µM -30% | [14]; at 11.0 µM -37% | [14]; at 33.0 µM -38% | [14]; at 100.0 µM -43% | [11]; at 1.2 µM -45% | [11]; at 3.7 µM -31% | [11]; at 11.0 µM -40% | [11]; at 33.0 µM -62% | [11]; at 100.0 µM -55% | [15]; at 1.2 µM -78% | [15]; at 3.7 µM -54% | [15]; at 11.0 µM -51% | [15]; at 33.0 µM -52% | [15]; at 100.0 µM -45% | [12]; [17] 60% | [12]; at 50.0 µM -6.9% | [13]; at 1.2 µM -49% | [13]; at 3.7 µM -51% | [13]; at 11.0 µM -37% | [13]; at 33.0 µM -64% | [13]; at 100.0 µM -59%

CC(=O)C1=C(O)C2(C)c3c(O)c(C)c(O)c(C(C)=O)c3OC2(Sc2ccccc2)CC1=O (stereo not drawn)
inactive: [16]; at 1.2 µM 24% | [16]; at 3.7 µM 43% | [16]; at 11.0 µM 54% | [16]; at 33.0 µM 58% | [1]; at 1.2 µM 21% | [1]; at 3.7 µM 51% | [1]; at 11.0 µM 55% | [1]; at 33.0 µM 66% | [4]; at 1.2 µM 20% | [4]; at 3.7 µM 20% | [4]; [17] -15% | [4]; at 11.0 µM 36% | [4]; at 33.0 µM 53% | [4]; at 50.0 µM 63% and 7.1% | [5]; at 1.2 µM 4% | [5]; at 3.7 µM 24% | [5]; [17] 22% | [5]; at 11.0 µM 43% | [5]; at 33.0 µM 54% | [5]; at 50.0 µM 68.6% and -7.9% | [6]; at 1.2 µM 0% | [6]; at 3.7 µM 5% | [6]; at 11.0 µM 17% | [6]; at 33.0 µM 30% | [7]; [17] 9% | [7]; at 50.0 µM 48.1% and 0.4% | [8]; at 1.2 µM -1% | [8]; at 3.7 µM 34% | [8]; at 11.0 µM 44% | [8]; at 33.0 µM 52% | [10]; at 1.2 µM 12% | [10]; at 3.7 µM 40% | [10]; [17] 36% | [10]; at 11.0 µM 42% | [10]; at 33.0 µM 51% | [10]; at 50.0 µM 59.5% and -0.65% | [14]; at 1.2 µM 10% | [14]; at 3.7 µM 34% | [14]; at 11.0 µM 41% | [14]; at 33.0 µM 54% | [11]; at 1.2 µM 3% | [11]; at 3.7 µM 23% | [11]; at 11.0 µM 25% | [11]; at 33.0 µM 38% | [15]; at 1.2 µM 20% | [15]; at 3.7 µM 35% | [15]; at 11.0 µM 48% | [15]; at 33.0 µM 55% | [12]; [17] 14% | [12]; at 50.0 µM 61.6% and 6.3% | [13]; at 1.2 µM 18% | [13]; at 3.7 µM 39% | [13]; at 11.0 µM 31% | [13]; at 33.0 µM 47%
active: [16]; at 100.0 µM 86% | [1]; at 100.0 µM 89% | [4]; [18] 85% | [4]; at 100.0 µM 83% | [5]; [18] 93% | [5]; at 100.0 µM 84% | [6]; at 100.0 µM 85% | [7]; [18] 91% | [8]; at 100.0 µM 85% | [10]; [18] 91% | [10]; at 100.0 µM 86% | [14]; at 100.0 µM 89% | [11]; at 100.0 µM 83% | [15]; at 100.0 µM 85% | [12]; [18] 89% | [13]; at 100.0 µM 82%
